PrPC surface inh – inhibitors of human cell surface prion protein PrPC, primary screen, cell-based, TR-FRET | TR-FRET read-out | inhibition, % at 13.8 µM | AID 720596, 2013 | actives 0.43% (n = 370,000); in the data active = inhibition above about 24%; also: 0% = median of the test wells and 100% = reference compound wells
CCHFV vOTU inh – CCHFV vOTU protease inhibitors, primary screen, biochemical, Pep-AMC substrate, fluorescence. Crimean-Congo hemorrhagic fever virus L polyprotein viral ovarian tumor (vOTU) protease …. inhibition, % at 11.5 µM. actives 0.55% (n = 370,000). AID 651958, 2012; in the data active = inhibition above about 30%; also: 0% = vehicle wells with enzyme and 100% = no enzyme wells
PriA SSB inh – inhibitors of Klebsiella pneumoniae PriA binding to SSB C-terminal tail, primary screen, biochemical, AlphaScreen; PriA–SSB C-terminal tail interaction (Klebsiella pneumoniae); AlphaScreen SSBct-PriA binding, biotinylated peptide; actives 0.6% (n = 430,000); AID 1272365, 2023; inhibition, % at 33 µM; in the data active = inhibition mostly above about 37%, no sharp cut-off; inactive = mostly below about 20%;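 also: plate controls were negative control peptide for no effect and reference peptide for full effect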
BH1578 lux ind – inducers of Vibrio cholerae quorum light production without autoinducers, primary screen, BH1578 luxS cqsA deficient, single point; V. cholerae BH1578 lux reporter, luminescence, 6 h; AID 588436, 2011; activation, % at 18.7 µM; actives 0.16% (n = 350,000); in the data active = activation mostly above about 9.7%, no sharp cut-off
TcdB GH inh – TcdB glycohydrolase inhibitors, primary screen, biochemical, single point, plate reader; actives 0.24% (n = 350,000); inhibition, % at 9.99 µM; Toxin B (Clostridioides difficile), P18177; AID 652162, 2013; TcdB glycohydrolase enzymatic assay; in the data active = inhibition above about 10%
VHR inh abs – VHR1 phosphatase inhibitors, primary screen, biochemical, absorbance, uHTS | Dual specificity protein phosphatase 3 (Homo sapiens), P51452 | recombinant VHR phosphatase, pNPP absorbance | inhibition, % at 13.3 µM | actives 0.52% (n = 290,000) | AID 1654, 2009; in the data active = inhibition above about 50%
Target sequence (P51452 whole entry, looked up): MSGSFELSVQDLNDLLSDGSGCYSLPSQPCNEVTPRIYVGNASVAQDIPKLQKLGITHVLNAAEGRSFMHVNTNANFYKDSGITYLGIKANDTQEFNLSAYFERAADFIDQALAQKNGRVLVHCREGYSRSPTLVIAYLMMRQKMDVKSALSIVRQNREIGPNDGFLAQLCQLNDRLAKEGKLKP
Active calls of the source: *; i = inactive; · = not tested or not shown; + = active, no number. This is a sample that favours compounds with a hit; in the whole collection about 1.5% have one here.

SMILES	PrPC surface inh	CCHFV vOTU inh	PriA SSB inh	BH1578 lux ind	TcdB GH inh	VHR inh abs
Cc1ccc(O)c(CN(C)Cc2cc(C)ccc2O)c1	0.6	21.4	-5.1	i	-4.7	·
CCCN1C(=O)C(C)(C)COc2ccc(NC(=O)c3cc(OCC)c(OCC)c(OCC)c3)cc21	·	·	23.0	·	·	·
CC(C)C(=O)Nc1nc(-c2ccccn2)cs1	·	·	73.8*	·	·	·
CC1(C)Cc2c(sc3nc4n(c(=O)c23)CCC4)CO1	-1.8	-6.1	12.1	·	0.7	7.2
CCCc1nn(C)c2c(=O)[nH]c(-c3cc(S(=O)(=O)N(CCO)CCO)ccc3OCC)nc12	-11.6	2.6	0.2	-2.3	0.3	-18.9
COC(CNC(=O)c1ccc(N2CCc3ccccc32)c([N+](=O)[O-])c1)OC	-40.6	-3.5	47.8*	-0.4	·	4.1
CCOC(=O)C(=O)NNc1ccc(Cl)cc1	8.8	-3.1	-3.8	i	47.1*	24.5
O=C1NC(=O)C(=Cc2ccc(Cl)c(Cl)c2)S1	1.9	26.8	-11.3	-0.9	1.2	·
N#CC(c1cccc(Cl)c1)c1ccc2c(C(F)(F)F)cc(C(F)(F)F)nc2n1 (stereo not drawn)	-2.5	-2.6	50.6*	-0.1	·	0.1
COc1ccc2c(c1OC)C(=O)OC2	2.4	6.6	5.1	-0.4	-1.0	30.1
Cc1ccccc1C(=O)Nc1cccc(NC(=S)NC(=O)c2cccs2)c1	4.9	14.3	-1.7	+	·	13.7
CCOc1ccc(NC(=S)Nc2cccc3ccccc23)cc1	3.1	0.1	49.6*	i	-1.4	19.2
COc1cccc(Oc2cc(NN3CCCCC3)c([N+](=O)[O-])cc2[N+](=O)[O-])c1OC	0.4	1.7	47.9*	-0.5	0.9	16.6
CC1CCc2oc3c(cc(NS(=O)(=O)c4ccc(Br)cc4)c4ccccc43)c2C1 (stereo not drawn)	·	·	37.0*	·	·	·
O=C(O)c1ccccc1C(=O)c1ccc2c(c1)N(Cc1cccc(F)c1)C(=O)CO2	7.7	-3.4	-2.2	-0.6	21.4*	1.6
Cc1cc(N)nc(Nc2cccc(C(C)O)c2)n1 (stereo not drawn)	·	·	-19.0	·	·	·
CCCCn1c(CN2CCN(C(=O)c3ccco3)CC2)nc2c1c(=O)n(C)c(=O)n2C	-11.5	6.0	-6.6	i	10.3*	5.1
CC(=O)Nc1noc2ncccc12	·	·	-11.0	·	·	·
CSC[C@@](C)(O)CNS(=O)(=O)CC(C)C	·	·	-4.0	·	·	·
Cc1ccc(-c2cc(C(=O)Nc3ccc(S(=O)(=O)Nc4onc(C)c4C)cc3)c3ccccc3n2)cc1	1.0	22.4	20.9	i	2.3	53.6*
CCOc1cccc(OCC)c2c(C)[n+](CC3CCCO3)c(C)c1-2 (stereo not drawn)	·	·	3.0	i	·	52.3*
O=C(COc1ccc(F)cc1)NCC1(O)Cc2ccccc2C1	·	·	2.0	·	·	·
Cc1sc2ncn(CC(=O)NCCCN3CCC(C)CC3)c(=O)c2c1S(=O)(=O)N1CCC(C)CC1	5.2	-4.5	-9.1	i	-7.4	59.6*
CN(C)c1cc(N2CCN(C(=O)c3c(F)cccc3F)CC2)cnn1	·	·	-11.0	·	·	·
COc1ccccc1C(C)Nc1ccc(S(=O)(=O)N2CCCC2)cc1[N+](=O)[O-] (stereo not drawn)	·	·	48.0	·	·	·
SMILES	PrPC surface inh	CCHFV vOTU inh	PriA SSB inh	BH1578 lux ind	TcdB GH inh	VHR inh abs
COc1ccc(-c2csc3ncnc(N4CCN(CCO)CC4)c23)cc1	-11.3	-7.8	1.1	i	0.6	56.9*
CCC(=O)c1ccc(OCC(O)CNCCc2ccc(Cl)cc2)cc1 (stereo not drawn)	-8.3	-7.4	40.0*	-0.5	1.7	7.2
O=C(CS(=O)(=O)c1ccc(F)cc1)NCCS(=O)(=O)c1ccccc1	-0.8	-13.7	58.1*	-1.4	0.2	-11.8
O=C(CN1C(=O)COc2ccccc21)c1cccc(Cl)c1	-0.2	-14.7	-27.5	i	·	29.5
CC(C)(C)c1ccc(S(=O)(=O)NCC(=O)NCc2ccccc2-c2ccsc2)cc1	·	·	-2.0	·	·	·
CC(=O)Nc1nc(SCC(=O)Nc2nccs2)[nH]c(=O)c1NC(=O)c1cccs1	·	·	-8.0	·	·	·
O=C(NCC[C@H](O)c1ccc2c(c1)OCO2)c1ccccc1C(F)(F)F	·	·	-15.0	·	·	·

Screening results (PubChem)
